From publication PMC9574860, “Chemical Toolkit for PARK7: Potent, Selective, and High-Throughput” (Journal of Medicinal Chemistry, 2022) come the findings set out here.

About 400 (5.1%) of roughly 7,900 compounds showed an effect of 50% or more. Shown is part of a subset that was picked to be rich in strong results.

Chain of Parkinson's disease protein 7 (PARK7/DJ1) (Q99497 whole entry, looked up, the tested form may be a part): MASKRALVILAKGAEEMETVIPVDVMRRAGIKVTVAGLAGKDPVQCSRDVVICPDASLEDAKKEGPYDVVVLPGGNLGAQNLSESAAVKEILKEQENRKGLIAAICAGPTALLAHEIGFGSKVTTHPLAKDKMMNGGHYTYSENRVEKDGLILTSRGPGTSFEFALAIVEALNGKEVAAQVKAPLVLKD

In the assay the target is Parkinson's disease protein 7 (PARK7/DJ1) (human, UniProt Q99497). Kind of assay: primary screen, percent inhibition; read as competition with a fluorescent probe by fluorescence polarization; higher = more effect of the substance. As to conditions: 100 µM. The gist of the method:
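Covalent fragments at 100 μM final were incubated 2 h with 0.2 μM PARK7, then 20 nM probe JYQ-107 added for a further 2 h. Fluorescence polarization read at 480/520 nm; relative FP loss versus reference controls gave remaining enzyme activity.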
For `O=C(O)c1cccnc1S`, the Inhibition % is on record as 5.3%.
Turning to `CN1CCOC(CNS(=O)(=O)C=Cc2ccccc2)C1` (stereo not drawn), the Inhibition % came to 6.48%.
On to `CC1(C)OB(c2ccncc2)OC1(C)C`, for which the Inhibition % was 4.41%.
In the case of `O=S(=O)(C=Cc1ccccc1)NCc1cccnc1`, the Inhibition % was found to be 15.5%.
As to `O=C(C=CC1=CCCC1)N1CCCC(N2CCNC2=O)C1` (stereo not drawn), the Inhibition % was determined as 28%.
For `O=C(CCl)NCc1ccc(C(=O)N2CCOCC2)cc1`, the Inhibition % came out at 19.5%.
Next, `C=CC(=O)N(Cc1cncs1)C1CCN(C(C)=O)CC1`: 5.13%.
Next, `C=CC(=O)Nc1ccc(S(=O)(=O)N2CCCC2)cc1`: 8.4%; `O=c1oc2cc(OCC3CO3)ccc2c2c1CCC2` (stereo not drawn): 10.6%.
Consider `Cl.NC1C=CS(=O)(=O)C1` (stereo not drawn), for which the Inhibition % came out at 9.63%.
Next, `O=C(CCl)NC(=O)NC12CC3CC(CC(C3)C1)C2`: 0.699%; `O=C(CCl)Nc1ccc(S(=O)(=O)C(F)F)cc1`: 65.8%.
Next, `Cn1cc(NC(=O)CN2CCSC2=O)cn1`: 71.6%.
On to `CN(C#N)Cc1ccccc1`, for which the Inhibition % amounted to 62.8%.
In the case of `Cc1cc(S(N)(=O)=O)cc(NC(=O)CCl)c1C`, the Inhibition % is 2.37%.
With `CC(=O)c1ccc(N2CCN(C(=O)CCl)CC2)c(F)c1`, the Inhibition % was 11%.
With `Cc1cc(C)n(CC2CCCN2C2CC(C)OC2=O)n1` (stereo not drawn), the Inhibition % is reported as -2.43%.
With `O=C(CCl)NC(=O)OCc1ccccc1`, the Inhibition % is 33.1%.
Next, `C=CC(=O)N1CCN(CCc2ccc(F)cc2)CC1`: 8.07%.
On to `O=S(=O)(F)c1cccc(S(=O)(=O)Nc2cccnc2O)c1`, for which the Inhibition % was 99.4%.
For `CN(c1ccc(C(=O)CCl)cc1)S(C)(=O)=O`, the Inhibition % was determined as 94.3%.
Next, `C=CC(=O)N1CCN(S(=O)(=O)CC)C[C@H]1C`: 12.6%.
As to `C=CC(=O)NC1CCCN(c2ccc(F)cc2C)C1` (stereo not drawn), the Inhibition % came out at 6.65%.
Next, `O=C(CCl)c1ccc(F)c(C(=O)CCl)c1`: 100%; `O=C(C=Cc1cnc2ccccc2n1)N1CCCCC1`: 9.55%; `N#Cc1ccc(S(=O)(=O)F)cc1`: 60.6%.
Consider `Cc1ccc(CNC(=O)CCl)s1`, for which the Inhibition % is given as 3.17%.
Next, `O=S(=O)(F)c1ccc(Br)cc1`: 13.2%; `NC(=O)C1CCCN(S(=O)(=O)C=Cc2ccccc2)C1` (stereo not drawn): 6.58%; `CC1(C)OB(c2ccnc3c(O)cccc23)OC1(C)C`: 22.4%.
`COc1cc(S(=O)(=O)n2cccn2)c(C)cc1C`: the Inhibition % was determined as 5.05%.
Next, `C=CC(=O)N1CCCC(c2nc(C)c(C)s2)C1` (stereo not drawn): 6.18%.
In the case of `Cl.O=C(CCl)Nc1ccc(CN2CCOCC2)cc1`, the Inhibition % was determined as 40.1%.
In the case of `C=CC(=O)NC(C)c1cnn(C)c1` (stereo not drawn), the Inhibition % worked out at 5.67%.
Next, `CC(C)Cn1c(S)nc2ncccc2c1=O`: 6.75%; `C=CC(=O)N1CCCC(C(=O)Nc2nc(C)cs2)C1` (stereo not drawn): 5.32%; `CCN(CC)CCn1c(S)nc2ccccc2c1=O`: 4.52%.
As to `O=C(CCl)Nc1cc(Cl)cc(Cl)c1`, the Inhibition % is 9.47%.
As to `COC(=O)C1CC(S(=O)(=O)F)CN1C(=O)C1CC1C` (stereo not drawn), the Inhibition % stood at 13.7%.
With `C=CC(=O)N1CCC(OCC2CC2)CC1`, the Inhibition % came to -0.254%.
Turning to `CSc1ccc(NC(=O)CCl)cc1`, the Inhibition % was 86%.
Next, `CN(Cc1cccc(F)c1)S(=O)(=O)F`: 8.98%; `COC(=O)C1CC(S(=O)(=O)F)CN1C(=O)c1cccs1` (stereo not drawn): 11%; `CN(Cc1ccco1)c1ccc(C#N)nc1`: 25.1%.
Next, `CCn1cc(CCCl)cn1`: 5.4%; `O=C(CCl)Nc1cc(C(F)(F)F)ccc1-n1cncn1`: 32.5%; `CC1(C)OB(c2cccc3c2CCO3)OC1(C)C`: 9.99%.
Next, `O=C(CCl)Nc1ccc2ccccc2c1`: 55.8%.
In the case of `Cc1cc(C(=O)CCl)c(C)n1-c1ccon1`, the Inhibition % amounted to 82.8%.
On to `CS(=O)(=O)c1cccnc1C#N`, for which the Inhibition % is 5.26%.
Consider `C=CC(=O)Nc1cc(F)ccc1C`, for which the Inhibition % was determined as 3.57%.
Next, `CC1CN(C(=O)C=Cc2ccnn2C)CC(C)N1.Cl` (stereo not drawn): 14.8%.
Consider `Cn1cc(S(=O)(=O)Oc2cnc3ccccc3c2)cn1`, for which the Inhibition % stood at 6.55%.
Regarding `C=CC(=O)N1CCOC(c2ccccc2)C1` (stereo not drawn), the Inhibition % was found to be 4.98%.
Next, `CCn1c(N)c(C(=O)CCl)c(=O)[nH]c1=O`: 4.93%.
Next, `CCN(C(=O)CCl)c1ccc(F)cc1`: 31.3%; `O=C(CCl)Nc1ccc(Cl)c(Cl)c1`: 63%.
Next, `CC(C)(C)C(=O)NNS(=O)(=O)c1cccc(S(=O)(=O)F)c1`: 97.2%; `C=CC(=O)NC1CC2(COC(C)C2)C1` (stereo not drawn): 8.04%; `CC1CC(Sc2nccc(C(F)(F)F)n2)C(=O)O1` (stereo not drawn): 3.32%.
With `C=CC(=O)NCCc1cscn1`, the Inhibition % turned out to be 5.76%.
As for `COc1ccc(CN(C(=O)CCl)C2CC2)cc1`, the Inhibition % is on record as 15.6%.
Regarding `Cc1cc(B2OC(C)(C)C(C)(C)O2)cc(N)n1`, the Inhibition % is 5.05%.
Next, `CC1(C)OB(c2ccc(OCCS(C)(=O)=O)cc2)OC1(C)C`: -1.19%; `CCn1cc(NS(=O)(=O)C=Cc2ccccc2)cn1`: 81.4%.
In the case of `N#Cc1nc(N2CC[C@H](O)C2)ccc1Cl`, the Inhibition % is reported as 9.73%.
Next, `CN(CC(=O)Nc1ccc(F)cc1)C(=O)CCl`: 94.2%.
For the compound `CC1(C)C(=O)NC1C1CCN(CC(C)(O)C(F)(F)F)CC1` (stereo not drawn), the Inhibition % is 6.49%.
Next, `O=C(CCl)Nc1ccc(N=Nc2ccccc2)cc1`: 5.15%; `O=C(CCl)c1ccc(N2CCOC2=O)cc1`: 24.5%.
As for `O=S(=O)(F)c1ccc(S(=O)(=O)Nc2nccs2)cc1`, the Inhibition % is recorded as 64%.
As to `C=CC(=O)NC1COCc2ccccc21` (stereo not drawn), the Inhibition % was determined as 9.84%.
For `O=C(CCl)N1CCN(S(=O)(=O)Cc2ccccc2)CC1`, the Inhibition % came to 13.1%.
Turning to `COc1ccc(CS(=O)(=O)F)cc1[N+](=O)[O-]`, the Inhibition % is 18.4%.
On to `O=C(CCl)Nc1ccc(OC(F)F)cc1`, for which the Inhibition % is reported as 82.8%.
Next, `O=C(NCCS(=O)(=O)F)c1ccccc1`: 13.4%; `CCOC(=O)N1CCN(C(=O)CCl)CC1`: 67.8%; `CC1(NC(=O)CCl)CCS(=O)(=O)C1` (stereo not drawn): 2.17%.
With `O=C(CCl)N1CC=C(c2c[nH]c3ccccc23)CC1`, the Inhibition % is given as 51.5%.
Turning to `O=C(CCCl)Nc1cccc(Cl)c1`, the Inhibition % amounted to -0.704%.
Next, `O=S(=O)(F)c1ccc(C(F)(F)F)nn1`: 8.52%; `C=CC(=O)N(C)C1C(C)CCCC1C` (stereo not drawn): 5.45%.
Next, `CN(C(=O)CCCl)c1ccccc1`: 9.16%; `O=C(CCl)Nc1cc(F)cc(F)c1`: 14.6%; `C=CC(=O)NC1CC(=O)N(CC)C1` (stereo not drawn): 8.72%.
Next, `O=C(CS)Nc1ccccc1F`: 81.5%.
`COC(=O)c1cc(B2OC(C)(C)C(C)(C)O2)c(C)cn1`: the Inhibition % is reported as 4.59%.
For the compound `O=c1[nH]nc(-c2ccco2)o1`, the Inhibition % was determined as 50.5%.
Next, `Cc1oncc1C(=O)CCl`: 40.2%; `NC(=O)c1coc(C(=O)CCl)c1`: 96.3%.
In the case of `CC1(C)NC(=O)N(CCS(=O)(=O)F)C1=O`, the Inhibition % stood at -4.21%.
On to `Cc1c(C#N)c(NC(=O)CCl)n(-c2ccc(F)cc2)c1C`, for which the Inhibition % was found to be 1.78%.
Next, `C=CC(=O)N1CCCN(c2ccccn2)CC1`: 12.3%; `CC(C)(C)OC(=O)N1CCC(B2OC(C)(C)C(C)(C)O2)C1` (stereo not drawn): 1.29%; `C=CC(=O)NC1C2CCOC2C12CCCC2` (stereo not drawn): 5.2%.
Next, `N#Cc1ncccc1N1CCC=C(F)C1`: 20.1%.
Regarding `C=CC(=O)NCc1ccnc(C)n1`, the Inhibition % was 7.47%.
For the compound `COc1nscc1B1OC(C)(C)C(C)(C)O1`, the Inhibition % came to 20.8%.
In the case of `CCC(C)c1ccccc1NC(=O)CCl` (stereo not drawn), the Inhibition % stood at 16.8%.
Consider `C=CC(=O)N1CC(=O)NC2CCCCC21` (stereo not drawn), for which the Inhibition % was 24.2%.
Consider `Cc1noc(C)c1Cn1c(-c2ccccc2)noc1=O`, for which the Inhibition % is given as 14.3%.
Next, `C=CC(=O)NCc1cc2n(n1)CCCC2`: 10.1%; `COc1ccc(NC(=O)CCl)c([N+](=O)[O-])c1`: 10.4%; `CN(C)c1ccc(CNC(=O)n2ccnc2)cc1`: 97%.
Next, `O=C(CCl)NCCc1ccsc1`: 27.9%; `Cc1[nH]c2ccccc2c1C(=O)CCl`: 6.53%.
Next, `Cc1ccc(C)c(S(=O)(=O)n2nc(C)cc2C)c1`: 1.62%.
Regarding `O=C(CCl)NCc1ccc(C(=O)N2CCCC2)cc1`, the Inhibition % is recorded as 4.96%.
Next, `Cc1c(NC(=O)CCl)cccc1[N+](=O)[O-]`: 8.38%.
Next, `O=c1cnc2ccccc2n1CCS(=O)(=O)F`: 13.8%; `O=S(=O)(c1cc(Cl)ccc1Cl)n1ccnc1`: 7.81%.
Take `O=C(c1cc(F)cc(F)c1)N1CCCCC1C1OCCO1` (stereo not drawn): the Inhibition % is 3.28%.
Next, `C=CC(=O)N(C)Cc1cc2ccccc2o1`: 5.57%; `CN(CC1CCCCC1)C(=O)CCl`: 50%.
As for `O=C1OCCC1n1nnc(-c2ccc(F)cc2)n1` (stereo not drawn), the Inhibition % was 4.53%.
Take `O=C(CCl)N1CCC(Cc2ccccc2)CC1`: the Inhibition % worked out at 31.1%.
`O=c1onc(-c2cccnc2)n1Cc1cc(F)cc(F)c1`: the Inhibition % came out at 16.6%.
Next, `CC1CC1C(=O)N1CCC(S(=O)(=O)F)C1` (stereo not drawn): 36.5%; `C=CC(=O)Nc1c(C)nn(C)c1N1CCC1`: 87.1%; `C=CC(=O)Nc1ccccc1N1CCNC(=O)C1`: 10.7%.
Next, `Cl.O=C(CCl)N1CCN(Cc2cccs2)CC1`: 3.64%; `O=C(Nc1ccccc1F)N1CCC(C2OCCO2)CC1`: 5.67%.
Turning to `CCC(C)c1ccc(NC(=O)CCl)cc1` (stereo not drawn), the Inhibition % turned out to be 99.1%.
Next, `N#Cc1cc(Cl)ccn1`: 52.6%; `C=CC(=O)N1CC2(CCOCC2)c2ccccc21`: 7.61%; `C=CC(=O)NC[C@H]1CC[C@H](c2ccccc2)O1`: 2.73%.
